Experiment [1] has as its target ATP-dependent translocase ABCB1 (Homo sapiens) (UniProt P08183). Nature of the experiment: P-glycoprotein substrate transport blockade – cell-based (AID 377; in the data active = fluorescence slope change above about 50%). The following applies: MDR1-expressing cells, fluorescent substrate accumulation slope; stronger effect = higher value; concentration not given here.
A short description of experiment [2]: blockers of polyQ-driven CASP3 activation – cell-based (AID 1583). Particulars: polyglutamine-induced caspase-3 activation, cell assay; stronger effect = higher value;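 tested at 10 µM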.
A short description of experiment [3]: yeast 75Q aggregation reduction – 75Q-TubU reporter (AID 1593). Particulars: Yeast 75Q polyglutamine aggregation reporter.
Experiment [4] can be described thus: restoration of touch response, mutant HTT neurons – whole organism, C. elegans mechanosensory neurons, N-terminal huntingtin (AID 1599). The following applies: C. elegans polyQ-huntingtin mechanosensory neurons, stronger effect = higher value.
Experiment [5] in a line: blockers of cytochrome c efflux from mitochondria – biochemical, purified mitochondria (AID 1603).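 Also: mouse liver mitochondria challenged with calcium chloride; signal normalized to the plate average as 100%.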 The following applies: stronger effect = lower value.
Experiment [6] in a line: polyglutamine aggregate formation blockers (AID 1604). The following applies: polyglutamine-induced protein aggregation inhibition assay; stronger effect = higher value; tested at 2.5 µM.
Experiment [7] is described as follows: rescue of PC12 cells from polyQ htt toxicity – LDH release (AID 1610). Particulars: PC12 mutant huntingtin toxicity, final LDH at 4 uM, stronger effect = lower value. On the technique in general: Release of lactate dehydrogenase indicates damage to the cell membrane.
Experiment [8] is described as follows: glutamate transport activators, MN-1 cells, MN-1 cell line (AID 1612).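 Also: tested at 1 µM final; 0% = mean of DMSO vehicle wells on each plate; positive means more glutamate uptake than control and negative means less.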 The following applies: MN-1 motor neuron cells, stronger effect = higher value.
Experiment [9] in a line: 75Q-TubH aggregate inhibition, S. cerevisiae, yeast (AID 1616). Particulars: S. cerevisiae 75Q-TubH polyglutamine aggregation suppression; stronger effect = higher value.
Experiment [10] can be described thus: compounds altering circadian rhythm period length – cell-based, LOPAC library, luminescence reporter (AID 2774; call rule not given here;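 also: values are relative to mean of DMSO wells on each plate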). The following applies: circadian reporter cells, at 7 µM, actives lie on both sides.
Experiment [11] in a line: compounds altering viability of human ES cells (AID 493140; call rule not given here;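 also: cells exposed to compounds for four days before counting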). Particulars: human embryonic stem cell survival screen; stronger effect = higher value.
Experiment [12] in a line: P. berghei load reduction in hepatocytes – cell-based, HepG2, luciferase luminescence, HepG2 viability, primary screen (AID 624349; in the data active = parasite load remaining mostly below about 12%, no sharp cut-off; inactive = mostly above about 10%;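 also: 100% = mean of DMSO negative control wells on the same plate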). Particulars: P. berghei liver stage in HepG2, luciferase luminescence, concentration not given here; parasite load remaining: stronger effect = lower value; viability: measured here: HepG2 viability without parasites.
Experiment [13] deals with Hepatitis C virus NS3 helicase. Nature of the experiment: blockers of NS3h binding to ssDNA – biochemical, fluorescence polarization, LOPAC1280 library, primary screen (AID 687035; in the data active = inhibition above about 37%). Particulars: Purified HCV NS3 helicase, Cy5-dT15 ssDNA binding fluorescence polarization; stronger effect = higher value; concentration not given here. Background: Fluorescence polarisation rises when a labelled molecule tumbles more slowly, as on binding a larger partner.

Experiment [14] in a line: compounds altering Cy5-DNA-NS3h complex signal – biochemical, LOPAC1280, artefact control for HCV NS3 helicase inhibitor project (AID 687037; call rule not given here). The following applies: Cy5-DNA-NS3h complex fluorescence interference counterscreen.
The target in experiment [15] is 6-phosphogluconate dehydrogenase, decarboxylating (Homo sapiens) (UniProt P52209). The experiment can be described thus: inhibition of human phosphogluconate dehydrogenase – biochemical, recombinant enzyme, NADPH absorbance, primary screen (AID 1159550). The following applies: recombinant 6PGD, NADPH absorbance 341 nm; at 10 µM; stronger effect = higher value.
The nature of experiment [16]: viability loss in pontine glioma line – cell-based, SU-DIPG-IV, MIPE4.0, CellTiter-Glo, qHTS, dose response (AID 1347063; cut-off not given, nearly all actives have AC50 up to about 30 µM;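 also: compound exposure lasted 48 hours before the viability readout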). Particulars: CellTiter-Glo ATP luminescence. Background: ATP-based viability assays read luminescence as a measure of living cells.
The nature of experiment [17]: viability loss in pontine glioma line – cell-based, SU-DIPG-XXV, MIPE5.0, CellTiter-Glo, qHTS, dose response (AID 1347065; cut-off not given, nearly all actives have AC50 up to about 26 µM;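 also: cells exposed to compound for 48 hours before ATP readout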). The following applies: CellTiter-Glo ATP luminescence.
Experiment [18] is described as follows: growth inhibition of DIPG cells – cell-based, MIPE4.0 library, CellTiter-Glo luminescence, qHTS (AID 1347066; cut-off not given, nearly all actives have AC50 up to about 30 µM;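 also: cells exposed to compound for 48 hours before readout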). Particulars: SU-DIPG-VI viability, CellTiter-Glo ATP luminescence.
The nature of experiment [19]: chitosan synthesis blockers in C. neoformans – flow cytometry, Cibacron Brilliant Red staining (AID 1347148; call rule not given here;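 also: compound exposure lasted three days at 37 degrees C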). Particulars: Cryptococcus neoformans chitosan, stronger effect = lower value; at 10 µM unless noted.
A short description of experiment [20]: blockers of cellular phospholipid synthesis – cell-based, LOPAC library, screen 4, primary screen (AID 1347384; call rule not given here). The following applies: animal cells, phospholipid biosynthesis inhibition screen; at 10 µM.
Experiment [21] in a line: MELAS cybrid and Rieske KO viability enhancers – cell-based, MELAS cybrids, Rieske KO mouse fibroblasts, CellTiter-Glo, primary screen (AID 1508586;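 active = mean z-score across replicates of 1.96 or higher in either the MELAS or the Rieske mutant cell line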;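 also: z relative to plate mean and SD of compound and empty wells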). Particulars: low glucose.
In experiment [22] the target is Mitogen-activated protein kinase 7 (Homo sapiens) (UniProt Q13164). Nature of the experiment: Gal4-ERK5 driven luciferase induction – cell-based, HTS, primary screen (AID 1508626;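 active = luciferase signal above three times the same-plate solvent-only control wells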;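 also: luciferase driven by Gal4-ERK5 fusion binding five Gal4 sites before minimal TATA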). The following applies: HeLa Gal4-ERK5 transactivation, 18 h, at 5 µM, stronger effect = higher value.
Experiment [23] can be described thus: galactose survival enhancers in mitochondrial complex I cybrids – cell-based, galactose medium, ATP luminescence, primary screen (AID 1645843;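 active = z-score of at least 1.8 in each of two replicates, scored against plate mean and spread of sample wells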;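 also: positive z means more ATP and so rescue of galactose-driven cybrid death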). Particulars: complex I mutant cybrid cells, 72 h, stronger effect = higher value.
A short description of experiment [24]: viability loss with induced miR-34 in A549 – imaging, A549 dox-inducible miR-34, nuclei and caspase counts, primary screen (AID 1347080;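 active = compounds whose cell count with miR-34 switched on is under 0.7 times the count with it off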). The following applies: A549 miR-34 inducible, Hoechst nuclei count, 48 h.
In experiment [25] the target is NAD(+) hydrolase SARM1 (Homo sapiens) (UniProt Q6SZW1). Nature of the experiment: blocking NAD cleavage by SARM1 SAM-TIR – cell lysate, NAD-Glo luminescence (AID 1508614;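 active = compound whose remaining NAD level is above about 45 nM, limit read from the data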;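 also: higher remaining NAD means stronger inhibition of SARM1 NADase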). Particulars: SAM-TIR HEK293T lysate NADase, at 1 µM, stronger effect = higher value.
Experiment [26] can be described thus: GFP-Q80 aggregate reduction, neuronal-like cells, cell-based, NGF-treated PC12, GFPQ80 (AID 1614).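 Also: lower means fewer inclusions and 0 means no inclusions at all.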 Particulars: PC12 NGF-treated GFP-polyQ80 inclusion reduction.
[27] abbreviates: MELAS cybrid survival, CellTiter-Glo 48 h, stronger effect = higher value.
[28] abbreviates: Rieske KO mouse fibroblast survival, CellTiter-Glo 72 h.
Setting [29] is: stronger effect = lower value, cell number ratio, induced over uninduced.
[30] abbreviates: measured here: relative caspase fold change +Dox/-Dox.
Where [31] appears, read: measured here: total cells with miR-34 induction, stronger effect = lower value.
The mark [32] stands for this setting: measured here: total cells without miR-34 induction.

Each structure is given as a SMILES string. Several values for one entry are separate records, joined by “and”; a condition that tells them apart may be missing. Equal values may be shown once. Records with an inconclusive call do not appear. For some assays here: Entries with a potency or affinity are not part of this list. Where a structure was tested more than once in an assay, its records may differ in their call. Activity calls are given as the source filed them.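 The calls were made as follows, unless noted: active = at least 20% inhibition of 6-phosphogluconate dehydrogenase activity; inactive = the rest.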

Chain of 6-phosphogluconate dehydrogenase, decarboxylating (Homo sapiens) (P52209 whole entry, looked up): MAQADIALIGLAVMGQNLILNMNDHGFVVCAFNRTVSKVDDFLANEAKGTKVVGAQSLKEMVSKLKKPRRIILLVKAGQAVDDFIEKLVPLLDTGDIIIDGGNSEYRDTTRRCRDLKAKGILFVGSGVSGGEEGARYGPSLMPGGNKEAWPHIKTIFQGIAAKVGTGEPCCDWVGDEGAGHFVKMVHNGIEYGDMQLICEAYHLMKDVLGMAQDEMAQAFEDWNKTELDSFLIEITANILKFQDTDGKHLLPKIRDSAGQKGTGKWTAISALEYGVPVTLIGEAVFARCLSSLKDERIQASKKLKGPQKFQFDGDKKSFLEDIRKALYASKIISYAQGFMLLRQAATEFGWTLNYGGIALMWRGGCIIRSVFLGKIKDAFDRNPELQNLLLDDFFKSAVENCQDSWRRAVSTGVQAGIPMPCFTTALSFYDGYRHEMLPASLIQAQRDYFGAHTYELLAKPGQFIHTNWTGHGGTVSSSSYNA
Chain of Mitogen-activated protein kinase 7 (Homo sapiens) (Q13164 whole entry, looked up, the tested form may be a part): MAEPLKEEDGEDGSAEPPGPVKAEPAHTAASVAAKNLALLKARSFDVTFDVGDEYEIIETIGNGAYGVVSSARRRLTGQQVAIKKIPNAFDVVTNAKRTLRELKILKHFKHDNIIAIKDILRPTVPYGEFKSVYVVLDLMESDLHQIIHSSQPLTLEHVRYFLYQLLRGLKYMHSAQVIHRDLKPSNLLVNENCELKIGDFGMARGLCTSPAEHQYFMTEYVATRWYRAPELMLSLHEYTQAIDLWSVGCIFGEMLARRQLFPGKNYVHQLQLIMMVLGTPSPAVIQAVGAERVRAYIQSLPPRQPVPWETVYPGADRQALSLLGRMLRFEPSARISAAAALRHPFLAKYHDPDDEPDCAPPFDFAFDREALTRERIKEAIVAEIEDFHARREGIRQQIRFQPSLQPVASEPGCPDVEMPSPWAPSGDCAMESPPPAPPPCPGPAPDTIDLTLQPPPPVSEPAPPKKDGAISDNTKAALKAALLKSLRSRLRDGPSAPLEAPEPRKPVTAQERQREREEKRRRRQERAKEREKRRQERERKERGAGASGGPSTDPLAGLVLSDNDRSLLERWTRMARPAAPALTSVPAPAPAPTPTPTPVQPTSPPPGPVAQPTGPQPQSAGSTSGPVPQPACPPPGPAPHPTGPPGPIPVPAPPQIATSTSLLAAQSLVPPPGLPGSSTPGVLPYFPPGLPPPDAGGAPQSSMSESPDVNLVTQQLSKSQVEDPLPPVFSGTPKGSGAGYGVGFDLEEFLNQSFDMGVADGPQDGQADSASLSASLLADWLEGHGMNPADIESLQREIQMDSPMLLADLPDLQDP
Chain of NAD(+) hydrolase SARM1 (Homo sapiens) (Q6SZW1 whole entry, looked up): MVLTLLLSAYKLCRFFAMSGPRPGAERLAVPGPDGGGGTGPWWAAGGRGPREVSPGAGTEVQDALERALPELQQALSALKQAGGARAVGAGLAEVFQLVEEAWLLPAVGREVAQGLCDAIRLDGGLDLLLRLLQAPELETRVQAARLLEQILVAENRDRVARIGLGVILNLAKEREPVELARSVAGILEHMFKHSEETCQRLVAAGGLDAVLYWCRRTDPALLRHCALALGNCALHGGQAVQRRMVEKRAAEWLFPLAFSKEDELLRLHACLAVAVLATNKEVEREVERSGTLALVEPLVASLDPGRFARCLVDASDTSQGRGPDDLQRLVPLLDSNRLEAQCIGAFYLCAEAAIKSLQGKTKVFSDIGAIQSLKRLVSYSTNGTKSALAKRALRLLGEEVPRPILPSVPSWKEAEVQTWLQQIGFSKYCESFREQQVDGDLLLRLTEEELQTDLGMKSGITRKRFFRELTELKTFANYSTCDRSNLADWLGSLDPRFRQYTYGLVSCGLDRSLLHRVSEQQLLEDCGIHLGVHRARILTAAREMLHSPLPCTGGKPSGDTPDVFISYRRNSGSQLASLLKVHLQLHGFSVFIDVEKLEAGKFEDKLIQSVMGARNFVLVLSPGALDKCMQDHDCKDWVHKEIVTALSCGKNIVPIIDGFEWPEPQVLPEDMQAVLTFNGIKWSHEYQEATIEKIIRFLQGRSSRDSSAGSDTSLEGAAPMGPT
Chain of ATP-dependent translocase ABCB1 (Homo sapiens) (P08183 whole entry, looked up): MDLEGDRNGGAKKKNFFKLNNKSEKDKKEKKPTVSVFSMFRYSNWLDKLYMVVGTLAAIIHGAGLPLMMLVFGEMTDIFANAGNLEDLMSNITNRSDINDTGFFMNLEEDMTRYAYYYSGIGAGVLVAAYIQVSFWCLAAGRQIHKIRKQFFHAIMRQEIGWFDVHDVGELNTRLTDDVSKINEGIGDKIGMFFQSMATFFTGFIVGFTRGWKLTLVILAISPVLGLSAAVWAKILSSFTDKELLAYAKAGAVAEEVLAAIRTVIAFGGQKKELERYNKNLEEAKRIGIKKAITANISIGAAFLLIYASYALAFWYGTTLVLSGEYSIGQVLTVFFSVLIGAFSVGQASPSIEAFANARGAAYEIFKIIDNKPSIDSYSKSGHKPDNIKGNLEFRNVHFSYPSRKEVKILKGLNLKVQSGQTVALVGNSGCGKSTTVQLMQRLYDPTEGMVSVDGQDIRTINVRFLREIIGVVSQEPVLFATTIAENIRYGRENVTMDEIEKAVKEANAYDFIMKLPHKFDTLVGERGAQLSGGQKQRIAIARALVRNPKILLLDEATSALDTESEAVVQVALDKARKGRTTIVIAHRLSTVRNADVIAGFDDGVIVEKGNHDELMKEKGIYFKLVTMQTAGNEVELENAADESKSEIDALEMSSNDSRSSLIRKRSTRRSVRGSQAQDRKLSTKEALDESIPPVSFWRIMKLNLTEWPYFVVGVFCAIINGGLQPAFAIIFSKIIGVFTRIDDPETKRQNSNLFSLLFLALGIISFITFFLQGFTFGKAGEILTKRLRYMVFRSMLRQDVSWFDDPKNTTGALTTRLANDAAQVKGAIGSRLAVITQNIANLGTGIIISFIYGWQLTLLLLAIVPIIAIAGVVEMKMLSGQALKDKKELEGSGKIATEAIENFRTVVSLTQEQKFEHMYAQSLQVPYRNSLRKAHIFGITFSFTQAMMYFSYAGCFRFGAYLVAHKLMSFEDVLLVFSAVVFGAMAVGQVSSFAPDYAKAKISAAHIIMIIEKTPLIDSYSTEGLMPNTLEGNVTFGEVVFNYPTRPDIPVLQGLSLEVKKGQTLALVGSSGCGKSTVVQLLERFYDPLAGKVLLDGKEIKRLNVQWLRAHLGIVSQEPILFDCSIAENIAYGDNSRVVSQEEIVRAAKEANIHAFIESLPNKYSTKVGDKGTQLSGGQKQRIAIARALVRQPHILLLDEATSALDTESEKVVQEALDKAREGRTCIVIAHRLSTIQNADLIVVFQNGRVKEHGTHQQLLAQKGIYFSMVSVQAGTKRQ

On to `NC(=NCc1ccccc1)NC(=O)c1nc(Cl)c(N)nc1N`, for which the fluorescence slope change in [1] was 28% (inactive). For the same molecule, the inhibition – broadly, the drop in the measured response relative to a control, in per cent – in [2] was 7.39%; in [13] it was -1% (inactive); in experiment [15] it was -0.294% (inactive). The molecule also came in with a score in experiment [3] of 1.09. In [4], the rescue above control was found to be 5.46. For the same molecule, in experiment [5], the cytochrome c release ratio was determined as 0.99. In experiment [6], this molecule gave an inhibition of aggregation of 14.3%. In addition, the normalised LDH release in experiment [7] came to 1.01. Further, the glutamate uptake change in experiment [8] is 12.4%. The molecule also returned an aggregation suppression score in experiment [9] of 1.26. Besides, the period change in [10] is 0.11 h (inactive). For the same molecule, in experiment [11], the survival is 1.67 (inactive). The parasite load remaining in [12] is 116% (inactive) and 20% (inactive). In addition, the viability – broadly, a per cent measure of how many cells are alive, often set against a control – in [12] was 89.9% and 61%. The fluorescence ratio (interference) in experiment [14] is 1 (inactive). The molecule was called inactive in experiment [16], in experiment [18] and in experiment [20]. Also, the AC50 (commonly the concentration giving half of the maximal activity seen) in experiment [17] is 18.6 µM (active). The fold fluorescence in [19] is 5.57 [at 156.4 µM] (inactive). Besides, the z-score in experiment [21] (setting [27]) is 2.18 (active) and 1.24 (inactive); in experiment [21] (setting [28]), 1.18 and 1.91; in experiment [23] it was -0.87 (inactive) and -0.455 (inactive). In [22], the luciferase signal is 56 AU (inactive).
Consider `CN1[C@@H]2CC[C@H]1CC(OC(=O)[C@H](CO)c1ccccc1)C2` (stereo partly drawn), for which the fluorescence slope change in [1] is 17.8% (inactive). The parasite load remaining in experiment [12] was 60.1% (inactive). Moreover, the viability in experiment [12] was 43.8%. In addition, the inhibition in experiment [15] was -17.7% (inactive). For the same molecule, the values for the fold change in experiment [24] (setting [29]) and in [24] (setting [30]) were 0.891 (inactive) and 1.14, respectively. The cell count in [24] (setting [31]) was found to be 8370; in experiment [24] (setting [32]), 9390. Also, the z-score in experiment [21] (setting [27]) is -0.995 (inactive); in experiment [21] (setting [28]), -0.351. In addition, in experiment [25], the remaining NAD was 10 nM (inactive). In experiment [22], the luciferase signal is 144 AU (inactive).
Turning to `CO[C@H]1C[C@H](O[C@H]2[C@H](C)[C@@H](O[C@@H]3O[C@H](C)C[C@H](N(C)C)[C@H]3O)[C@@H](C)C[C@@]3(CO3)C(=O)[C@H](C)[C@@H](O)[C@@H](C)[C@@H](C)OC(=O)[C@@H]2C)O[C@@H](C)[C@@H]1O`, the parasite load remaining in experiment [12] is 43.4% (inactive). In addition, the viability in experiment [12] amounted to 44.8%. For the same molecule, the inhibition in experiment [15] was -12.7% (inactive). In addition, the results for the fold change in experiment [24] (setting [29]) and in [24] (setting [30]) were 0.882 (inactive) and 0.459, respectively. For the same molecule, the values for the cell count in [24] (setting [31]) and in experiment [24] (setting [32]) were 8150 and 9240, respectively. Besides, the remaining NAD in experiment [25] was 10 nM (inactive). Also, in experiment [22], the luciferase signal was 32 AU (inactive).
Consider `C[C@@H]1O[C@@H](OC[C@H]2O[C@@H](Oc3c(-c4ccc(OCCO)c(OCCO)c4)oc4cc(OCCO)cc(O)c4c3=O)[C@H](O)[C@@H](O)[C@@H]2O)[C@H](O)[C@H](O)[C@H]1O`, for which the inhibition in experiment [15] is -5.09% (inactive). In addition, the remaining NAD in experiment [25] was 10 nM (inactive). Also, the luciferase signal in experiment [22] is 72 AU (inactive).
In the case of `CCCCCC(=O)O[C@]1(C(C)=O)CC[C@H]2[C@@H]3CCC4=CC(=O)CC[C@]4(C)[C@H]3CC[C@@]21C`, the inhibition in experiment [15] is -2.17% (inactive). Further, the remaining NAD in [25] is 10 nM (inactive). For the same molecule, in experiment [22], the luciferase signal was 44 AU (inactive).
`CC(=O)O[C@H]1C[C@@]2(C)[C@@H](C[C@@H](O)[C@H]3[C@@]4(C)CC[C@@H](O)[C@@H](C)[C@@H]4CC[C@@]32C)/C1=C(\CCC=C(C)C)C(=O)O`: the survival in experiment [11] was 5.08 (inactive). Also, in experiment [12], the parasite load remaining is 64.8% (inactive) and the viability was 78.6%. In addition, the inhibition in experiment [15] is 4.42% (inactive). Also, the remaining NAD in experiment [25] is 10 nM (inactive). Besides, the luciferase signal in experiment [22] is 128 AU (inactive).
As to `CC1CCCC(C)N1NC(=O)c1ccc(Cl)c(S(N)(=O)=O)c1` (stereo not drawn), the results for the inhibition in experiment [2] and in [15] were 16.7% and 6.91% (inactive), respectively. This molecule gave a score in experiment [3] of 1.67. In addition, in [4], the rescue above control was -10.1. In addition, the cytochrome c release ratio in [5] was 0.96. Also, the inhibition of aggregation in experiment [6] amounted to 25.5%. Besides, the glutamate uptake change in experiment [8] was -0.09%. In addition, the inclusion score in [26] amounted to 2. For the same molecule, in [9], the aggregation suppression score amounted to 1.2. In experiment [11], the survival is 5.92 (inactive). In [12], the parasite load remaining was 92.4% (inactive) and 77.2% (inactive). In experiment [12], the viability is 76.8% and 96.5%. Besides, the fold change in experiment [24] (setting [29]) is 0.9 (inactive); in experiment [24] (setting [30]) it was 4.97. Besides, the results for the cell count in experiment [24] (setting [31]) and in experiment [24] (setting [32]) were 7530 and 8360, respectively.
Turning to `O=C(OC[C@H]1O[C@@H](OC(=O)c2cc(O)c(O)c(OC(=O)c3cc(O)c(O)c(O)c3)c2)[C@H](OC(=O)c2cc(O)c(O)c(OC(=O)c3cc(O)c(O)c(O)c3)c2)[C@@H](OC(=O)c2cc(O)c(O)c(OC(=O)c3cc(O)c(O)c(O)c3)c2)[C@@H]1OC(=O)c1cc(O)c(O)c(OC(=O)c2cc(O)c(O)c(O)c2)c1)c1cc(O)c(O)c(OC(=O)c2cc(O)c(O)c(O)c2)c1`, the inhibition in experiment [15] was 12.6% (inactive). Also, the remaining NAD in experiment [25] is 10 nM (inactive). Besides, the luciferase signal in experiment [22] was 32 AU (inactive).
`CCCCC[C@@H](O)[C@H]1C(=O)O[C@H](C)[C@@H](O)/C=C/C=C/C=C/C=C/C=C(\C)[C@@H](O)C[C@H](O)C[C@H](O)C[C@H](O)C[C@H](O)C[C@H](O)C[C@@H]1O`: the inhibition in [15] was 6.12% (inactive). Also, the fold change in experiment [24] (setting [29]) was 1.04 (inactive); in [24] (setting [30]), 1.06. Also, the cell count came to 6150 in [24] (setting [31]) and 5900 in experiment [24] (setting [32]). The luciferase signal in experiment [22] is 72 AU (inactive).

For the origin of these results see PubChem BioAssay.
